In ChEMBL document CHEMBL3433997, “St. Jude Leishmania screening dataset” (2016):

What follows are compounds tested against Solute carrier family 2, facilitated glucose transporter member 1 (Homo sapiens) (UniProt P11166) (assay: ST_JUDE_LEISH: Cytotoxicity at 2uM final concentration against transgenic Leishmania Mexicana promastigotes LmGLUT1 that are glucose transport deficient and complemented with the human glucose transporter GLUT1. Activity is measured by DNA content using SYBR green in vitro).
Assay type: functional

Sequence of Solute carrier family 2, facilitated glucose transporter member 1 (Homo sapiens) (P11166 whole entry): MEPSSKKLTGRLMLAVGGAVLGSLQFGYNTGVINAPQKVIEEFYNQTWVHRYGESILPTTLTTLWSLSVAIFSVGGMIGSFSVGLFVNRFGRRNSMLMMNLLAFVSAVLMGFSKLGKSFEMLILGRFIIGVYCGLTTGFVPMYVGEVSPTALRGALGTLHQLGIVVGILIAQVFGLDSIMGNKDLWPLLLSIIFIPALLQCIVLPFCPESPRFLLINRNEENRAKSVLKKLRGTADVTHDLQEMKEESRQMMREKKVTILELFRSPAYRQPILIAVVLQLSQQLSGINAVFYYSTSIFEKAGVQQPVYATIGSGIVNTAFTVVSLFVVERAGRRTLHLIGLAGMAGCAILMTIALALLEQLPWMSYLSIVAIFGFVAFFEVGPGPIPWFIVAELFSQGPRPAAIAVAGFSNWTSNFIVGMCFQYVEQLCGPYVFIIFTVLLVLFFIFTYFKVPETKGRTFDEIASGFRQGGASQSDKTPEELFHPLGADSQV

Row | Compound | inhibition [%]
1 | CCNC(=O)NC1CCN(Cc2c(-c3cccs3)nc3ccccc3c2C(=O)N[C@@H](C)C2CCCCC2)CC1 | 2.27
2 | O=C(Nc1ccc(Cl)cc1)c1ccc(CN2CCCN(Cc3ccccc3)CC2)cc1 | 1.68
3 | O=C(NCCCCN1CCC(c2ccc3c(c2O)CCCC3)CC1)c1ccc(-c2ccc(Cl)cc2)cc1 | 1.35
4 | NCCCNc1ccc(-c2ccc(NC(=O)Nc3cc(C(F)(F)F)ccc3F)cc2)cn1 | 2.29
5 | N#Cc1cccc(CN(Cc2ccc(Cl)c(Cl)c2)S(=O)(=O)c2cccc([N+](=O)[O-])c2)c1 | 2.24
6 | O=C(/C=N/O)Nc1ccccc1[N+](=O)[O-] | -1.31
7 | COc1ccc(CNC2CCN(C)CC2)cc1-c1ccc(S(=O)(=O)NCCc2ccccn2)s1 | -2.94
8 | Cc1cc(N(C)C)nc(Nc2ccc(NC(=O)C(C)Oc3ccccc3)cc2)n1 (stereo not given) | 13.2
9 | CC(C)Cn1cc(C2CCN(CCN3CCC(CNC(=O)c4ccc(NC(=O)c5ccc(Cl)cc5)cc4)CC3)CC2)c2ccccc21 | 7.85
10 | OC1CCCN(Cc2ccc(-c3cccc(-c4nc5ccccc5[nH]4)c3)cc2)C1 (stereo not given) | 2.79
11 | Cc1ccc(NCc2cccc(F)c2)cc1S(=O)(=O)N[C@@H]1CCN(C#N)C1 | 7.1
12 | Cc1cccc2nc(-c3ccc(-c4cccc(NC(=O)Nc5ccc(F)c(F)c5F)c4)cc3)[nH]c12 | 2.29
13 | Cc1ccc(C(C(=O)Nc2ccc(N3CCNCC3)c(Cl)c2)c2ccccc2)cc1 (stereo not given) | 4.78
14 | Cc1c(OC(C)C)nc2ccccc2c1C(=O)N[C@H](c1cccc(F)c1)C1CC1 | 0.15
15 | Cc1nc(N)nc(N)c1OCCCCOc1ccccc1 | 3.87
